Where a name gives a salt, the structure may show the parent alone.
System: Saccharomyces cerevisiae BY4741 SeMeCo community
Experiment: z-score of subpopulation abundance vs DMSO median, subpopulation auxotrophic for LM; higher = larger share of this subpopulation than in DMSO controls
Conditions: 10 µM; 24 h; SM minimal medium; subpopulation (auxotrophy): LM
Protocol: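 Fluorescent four-plasmid SeMeCo (self-establishing metabolically cooperating S. cerevisiae BY4741 community; plasmids pH-mRuby2, pL-mWasabi, pU-eCFP, pM-TagRFP657) was grown 24 h in minimal SM medium with each Selleck FDA-approved drug at 10 µM in 384-well plates. Cells were fixed and imaged by high-content confocal microscopy. For each auxotrophic subpopulation (and the prototroph), a z-score gives the deviation from the DMSO vehicle-control population median.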

Row | SMILES | z-score of subpopulation abundance
1 | CCn1cc(C(=O)O)c(=O)c2cc(F)c(N3CCNC(C)C3)c(F)c21 (stereo not given) [Lomefloxacin HCl] | 1.35
2 | CCCCCc1ccc(C)cc1O [Amylmetacresol] | -0.71
3 | CN(C)c1ccc(O)c2c1C[C@H]1C[C@H]3[C@H](N(C)C)C(=O)C(C(N)=O)=C(O)[C@@]3(O)C(=O)C1=C2O [Minocycline HCl] | 0.75
4 | NNc1nncc2ccccc12 [Hydralazine HCl] | -0.56
5 | CC1(C)S[C@@H]2[C@H](NC(=O)COc3ccccc3)C(=O)N2[C@H]1C(=O)O [Penicillin V potassium salt] | 0.22
6 | CN1CCN(c2c(F)cc3c(=O)c(C(=O)O)cn4c3c2OCN4C)CC1 [Marbofloxacin] | -0.36
7 | CN[C@@H]1[C@H](O)[C@H](NC)[C@H]2O[C@@]3(O)C(=O)C[C@@H](C)O[C@H]3O[C@@H]2[C@H]1O [Spectinomycin 2HCl] | -1.03
8 | CCOC(=O)c1c(CSc2ccccc2)n(C)c2cc(Br)c(O)c(CN(C)C)c12 [Arbidol HCl] | -0.98
9 | CN[C@H](CC(C)C)C(=O)N[C@H]1C(=O)N[C@@H](CC(N)=O)C(=O)N[C@H]2C(=O)N[C@H]3C(=O)N[C@H](C(=O)N[C@H](C(=O)O)c4cc(O)cc(O)c4-c4cc3ccc4O)[C@H](O)c3ccc(c(Cl)c3)Oc3cc2cc(c3O[C@@H]2O[C@H](CO)[C@@H](O)[C@H](O)[C@H]2O[C@H]2C[C@](C)(N)[C@H](O)[C@H](C)O2)Oc2ccc(cc2Cl)[C@H]1O [Vancomycin HCl] | 0.26
10 | CN[C@@H]1[C@@H](O)[C@@H](O[C@@H]2[C@@H](O)[C@H](O[C@H]3OC(CN)=CC[C@H]3N)[C@@H](N)C[C@H]2N)OC[C@]1(C)O [Sisomicin sulfate] | 1.22
11 | COCCCOc1ccnc(C[S+]([O-])c2nc3ccccc3[nH]2)c1C (stereo not given) [Rabeprazole] | -0.33
12 | Cc1c(C)c2c(c(C)c1O)CCC(C)(CCCC(C)CCCC(C)CCCC(C)C)O2 (stereo not given) [Vitamin E] | -0.64
13 | Cc1nnc(SCC2=C(C(=O)O)N3C(=O)[C@@H](NC(=O)Cn4cnnn4)[C@H]3SC2)s1 [Cefazolin Sodium] | 0.26
14 | Cc1cc(=O)n(-c2ccccc2)n1C [Antipyrine] | -0.72
15 | CO[C@@H]1[C@@H](O[C@@H]2O[C@H](C)[C@@H](O[C@H]3C[C@@](C)(O)[C@@H](O)[C@H](C)O3)[C@H](N(C)C)[C@H]2O)[C@@H](CC=O)C[C@@H](C)[C@@H](O[C@H]2CC[C@H](N(C)C)[C@@H](C)O2)/C=C/C=C/C[C@@H](C)OC(=O)C[C@H]1OC(C)=O [Acetylspiramycin (ASPM)] | 1.53
16 | Nc1ccc(S(=O)(=O)Nc2ccccn2)cc1 [Sulfapyridine] | -0.18
17 | CCC(=O)c1c(O)cc(O)cc1O [Flopropione] | 0.21
18 | Oc1ccc([C@H]2COc3cc(O)ccc3C2)cc1 [Equol] | 0.45
19 | O=C(c1ccc(OCCN2CCCCC2)cc1)c1c(-c2ccc(O)cc2)sc2cc(O)ccc12 [Raloxifene] | 0.49
20 | Nc1nc2c(ncn2COCCO)c(=O)[nH]1 [Aciclovir] | 0.9

Row | SMILES | z-score of subpopulation abundance
21 | Nc1nc(=O)[nH]cc1F [Flucytosine] | -4.29
22 | CC1(C)CC[C@]2(C(=O)O)CC[C@]3(C)C(=CC[C@@H]4[C@@]5(C)CC[C@H](O)C(C)(C)[C@@H]5CC[C@]43C)[C@@H]2C1 [Oleanolic Acid] | 0.88
23 | CC[C@@H]1/C=C(\C)C[C@H](C)C[C@H](OC)[C@H]2O[C@@](O)(C(=O)C(=O)N3CCCC[C@H]3C(=O)O[C@H](/C(C)=C/[C@@H]3CC[C@@H](O)[C@H](OC)C3)[C@H](C)[C@@H](O)CC1=O)[C@H](C)C[C@@H]2OC [Ascomycin (FK520)] | 1.39
24 | NC[C@H]1O[C@H](O[C@H]2[C@H](O[C@@H]3O[C@H](CO)[C@@H](O)[C@H]3O)[C@@H](O)[C@H](N)C[C@@H]2N)[C@H](N)[C@@H](O)[C@@H]1O [Ribostamycin Sulfate] | -0.67
25 | O=c1cc(-c2ccc(O)c(O)c2)oc2cc(O)cc(O)c12 [Luteolin] | 0.14
26 | CCCNC(C)C(=O)Nc1ccccc1C (stereo not given) [Prilocaine] | -0.18
27 | C[C@@H]1C/C=C/C=C/C=C/C=C/[C@H](O[C@@H]2O[C@H](C)[C@@H](O)[C@H](N)[C@@H]2O)C[C@@H]2O[C@](O)(C[C@@H](O)C[C@H]3O[C@@H]3/C=C/C(=O)O1)C[C@H](O)[C@H]2C(=O)O [Natamycin] | 2.04
28 | C[C@@H](O)[C@H]1C(=O)N2C(C(=O)O)=C([C@H]3CCCO3)S[C@H]12 [Faropenem Sodium] | -0.23
29 | O=C(O)CCC(=O)OC[C@@H](NC(=O)C(Cl)Cl)[C@H](O)c1ccc([N+](=O)[O-])cc1 [Chloramphenicol sodium succinate] | 1.25
30 | CC1=C(C(=O)O)N2C(=O)[C@@H](NC(=O)[C@H](N)c3ccc(O)cc3)[C@H]2SC1 [Cefadroxil hydrate] | -0.09
31 | CC1(C)S[C@@H]2[C@H](NC(=O)Cc3ccccc3)C(=O)N2[C@H]1C(=O)O [Benzathine penicilline] | -0.93
32 | CCCc1nn(C)c2c(=O)[nH]c(-c3cc(S(=O)(=O)N4CCN(C)CC4)ccc3OCC)nc12 [Sildenafil Citrate] | -0.26
33 | C[C@H]1c2cccc(O)c2C(O)=C2C(=O)[C@]3(O)C(O)=C(C(N)=O)C(=O)[C@@H](N(C)C)[C@@H]3[C@@H](O)[C@@H]21 [Doxycycline monohydrate] | 0
34 | CO/N=C(\C(=O)N[C@@H]1C(=O)N2C(C(=O)O)=C(CSc3nc(=O)c(O)nn3C)CS[C@H]12)c1csc(N)n1 [Ceftriaxone Sodium Trihydrate] | -0.18
35 | CNCCCC1c2ccccc2C=Cc2ccccc21 [Protriptyline hydrochloride] | -0.93
36 | CC(C)(C)C(=O)OCOC(=O)[C@@H]1N2C(=O)[C@@H](/N=C/N3CCCCCC3)[C@H]2SC1(C)C [Pivmecillinam hydrochloride] | -0.18
37 | CN1CCCN=C1/C=C/c1cccc(O)c1 [Oxantel Pamoate] | -0.51
38 | COC(=O)Nc1nc2cc(C(=O)c3ccc(F)cc3)ccc2[nH]1 [Flubendazole] | 0.25
39 | O=C(Nc1c(Cl)cncc1Cl)c1ccc(OC(F)F)c(OCC2CC2)c1 [Roflumilast] | -0.1
40 | CO[C@H]1C[C@@H]2CC[C@@H](C)[C@@](O)(O2)C(=O)C(=O)N2CCCC[C@H]2C(=O)O[C@H]([C@H](C)C[C@@H]2CC[C@H](n3cnnn3)[C@H](OC)C2)CC(=O)[C@H](C)/C=C(\C)[C@@H](O)[C@@H](OC)C(=O)[C@H](C)C[C@H](C)/C=C/C=C/C=C/1C [Zotarolimus(ABT-578)] | 2.28

Reference: the supplement of paper PMC8975748
